The list is not random: actives were taken first. Their share in the collection is about 6.1%.
ATXN2 expr inh = Primary qHTS for Inhibitors of ATXN expression. AID 1745845, 2022. HEK-293 ATXN2-luciferase reporter, luminescence, 24 h. 360,000 compounds, 0.72% hits. Potency, µM (highest dose often 57 µM), without a hit: at the highest dose activity change, negative = inhibition, usual class: inhibitors; further: on the % scale 0 is the no-effect control and ±100 the full control effect; nearly all actives have a fitted effect of over 55% in size
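ATXN2-luciferase reporter cells (luciferase flanked by upstream and downstream ATXN2 gene portions) were treated 24 h at 37 °C with compounds at up to 57 uM. SteadyGlo luminescence gave expression; GF-AFC fluorescence gave viability.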
S2 tox = Viability Counterscreen for Primary qHTS for Inhibitors of ATXN expression | S2 cells (HEK-293 line with an ATXN2-luciferase reporter) viability, CellTiter-Fluor protease fluorescence, 24 h | Potency, µM (doses to about 56.7 µM), actives largely listed as cytotoxic | 400,000 compounds, 0.49% hits; further: nearly all actives have a fitted effect of over 40% in size
VP16 counter = VP16 counterscreen qHTS for inhibitors of ROR gamma transcriptional activity | Drosophila S2 Gal4-VP16 UAS-luciferase, luminescence, 20 h | Potency, µM (series often up to 53.6 µM), for the others: at the top dose activity, negative = inhibition, most hits filed as inhibitors | 310,000 compounds, 3.5% hits;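 further: Gal4-VP16 expression switched on by copper sulfate through the metallothionein promoter; on the % scale 0 is the no-effect control and ±100 the full control effect; nearly all actives have a fitted effect of over 50% in size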
HepG2 viability = qHTS for Inhibitors of TGF-b: Cytotox Counterscreen; HepG2 CAGA-GFP viability, ATP luminescence, 18 h; Potency, µM (series often up to 46.1 µM), for inactives: at the top dose activity change, negative = cytotoxicity, hits mostly cytotoxic; 410,000 compounds, 0.76% hits
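HepG2 CAGA-GFP cells (1000/well, DMEM with 1% FBS) received compound, then TGF-beta at 500 pg/mL final, and were incubated 18 hours at 37 degrees C. Viability was read by CellTiter-Glo luminescence. Media-only wells were set as complete cell-killing and DMSO as no toxicity.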
RORgamma inh = qHTS for inhibitors of ROR gamma transcriptional activity; 310,000 compounds, 5.4% hits; AID 2551, 2010; Potency, µM (highest dose often 53.6 µM), for the others: at the top dose activity change, negative = inhibition, most hits filed as inhibitors; Drosophila S2 Gal4-RORgamma UAS-luciferase reporter, 20 h; further: on the % scale 0 is the no-effect control and ±100 the full control effect; nearly all actives have a fitted effect of over 60% in size
Target sequence (P51450 whole entry, looked up, the tested form may be a part): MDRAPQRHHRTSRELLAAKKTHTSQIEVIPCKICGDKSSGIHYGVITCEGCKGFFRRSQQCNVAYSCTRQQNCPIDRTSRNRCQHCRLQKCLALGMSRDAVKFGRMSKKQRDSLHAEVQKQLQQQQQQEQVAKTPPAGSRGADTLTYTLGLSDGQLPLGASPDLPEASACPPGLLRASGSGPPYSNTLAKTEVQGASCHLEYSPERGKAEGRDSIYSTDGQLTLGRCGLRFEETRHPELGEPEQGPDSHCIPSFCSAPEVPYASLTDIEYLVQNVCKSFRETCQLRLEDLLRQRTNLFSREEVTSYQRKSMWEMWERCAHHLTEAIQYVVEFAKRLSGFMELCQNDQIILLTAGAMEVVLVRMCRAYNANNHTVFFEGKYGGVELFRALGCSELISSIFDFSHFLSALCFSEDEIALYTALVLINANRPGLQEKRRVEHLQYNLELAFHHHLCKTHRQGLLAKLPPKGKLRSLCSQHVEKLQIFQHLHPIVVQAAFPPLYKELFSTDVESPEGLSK
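A Gal4/UAS one-hybrid system in insect cells: metallothionein-promoter Gal4–ROR gamma fusion plus Photinus luciferase reporter. Copper sulfate 700 uM final, 20 hr ambient incubation, luminescent detection after 10 min with reagent.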
TGFb SMAD3 inh = qHTS for Inhibitors of TGF-b; HepG2 CAGA-GFP TGF-b/SMAD3 reporter, GFP fluorescence, 18 h; TGF-beta stimulated, 500 pg/mL final; Potency, µM (top dose mostly 46.1 µM), for inactives: at the top dose activity, negative = inhibition, usual class: inhibitors; 410,000 compounds, 1.2% hits; AID 588855, 2011; further: on the % scale 0 is the no-effect control and ±100 the full control effect; nearly all actives have a fitted effect of over 65% in size
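First, reporter cells (HEPG2 CAGA-GFP) rested 2 h at 37 degrees C. Next, compounds were pinned in and TGF-beta added to 500 pg/mL final. After 18 h, GFP was imaged per cell and summed per well.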
An asterisk follows results filed as active; i = inactive; ? = inconclusive; . = no result shown; ! = not active in a repeat; [ ] = remark or other dose. The call rests on the fitted dose curve; in most records, active means well fitted curve in the direction sought with a large enough effect; inconclusive means small, poorly fitted or top-dose-only effect, or another doubt; inactive means no such curve, though single readings can be large; an effect the other way counts as inactive or inconclusive. Potency means the concentration at half of the fitted maximal effect.

SMILES	ATXN2 expr inh	S2 tox	VP16 counter	HepG2 viability	RORgamma inh	TGFb SMAD3 inh
Fc1ccc(-c2cc3nc4c(c(N5CCOCC5)n3n2)CCCC4)cc1	0%	i	-11%	-20%	3.2µM*	?
COc1cccc(CNC(=O)c2cc(C)nc3c2c(C)nn3-c2ccc(C)cc2)c1	-7%	i	.	-23%	.	-27%
CCNC(=O)C(=O)N/N=C/c1cc([N+](=O)[O-])ccc1O	-35%	?	?	-21%	11µM*	0%
Cc1ccc(Cl)c2sc(NC(=O)C3CC3)nc12	6%	i	1%	11µM*	?	?
O=C1CC(Sc2nnnn2C2CCCCC2)C(=O)N1c1ccccc1 (centres undefined)	0%	?	5µM*	-82%	?	?
O=C1OCCC1Sc1nnc(-c2ccc3c(c2)OCO3)o1 (centres undefined)	?	i	?	1%	10µM*	21%
O=C(NCC1CCCO1)c1ccc(C(=O)NCC2CCCO2)cc1 (centres undefined)	6%	i	3%	-1%	6%	7%
COc1ccccc1CC1S/C(=N/N=C/c2ccco2)NC1=O (centres undefined)	5%	i	7.1µM*	-6%	2.2µM*	-13%
CC(=O)c1ccc(NC(=S)NC(=O)/C=C/c2ccccc2)cc1	42%	i	-14%	-22%	-24%	-9%
CCc1cc(=O)[nH]c(SCc2nc(-c3ccc(C(F)(F)F)cc3)no2)n1	.	.	.	-54%	.	-13%
CCc1cccc(-n2nnc(-c3nsc(NC(=O)c4cccc(OC)c4)n3)c2C)c1	-30%	i	.	-11%	.	0%
Cc1cc(NC(=O)CS(=O)c2cn(Cc3cccc(Cl)c3)c3ccccc23)no1 (centres undefined)	?	?	.	-8%	.	13µM*
Fc1ccc(Nc2nc(SCc3cccc(Cl)c3)nc3ccccc23)cc1	.	.	.	-108%	.	?
CC1=CC(=O)C=CC1=Nc1ccc(N(C)C)cc1	?	?	.	-91%	.	25µM*
CC(=O)OCCCN1c2ccccc2Nc2nnc(-c3ccccc3)cc21	90%	?	?	-32%	11µM*	-1%
COc1ccc(C2CC(c3cccs3)n3nc(N)nc3N2)cc1 (centres undefined)	6%	i	9%	-5%	?	15%
CCC(=O)Nc1ccc(C(=O)Cn2ncc(Cl)c(Cl)c2=O)cc1	.	25µM*	-11%	-123%	-39%	?
COc1ccc(C(=O)NC(=S)Nc2ccc3[nH]c(=O)[nH]c3c2)cc1	5%	i	-6%	-2%	-1%	0%
CCCCOc1ccc(CC(=O)N(C)O)cc1	.	.	.	0%	.	16%
CC(C)(C)c1ccc(C(=O)NC(=S)NCC2CCCO2)cc1 (centres undefined)	7%	i	5.6µM*	19%	2.2µM*	-1%
CCOc1cc(NC(=S)Nc2ccccc2)c(OCC)cc1NC(=O)c1ccccc1	-8%	i	10µM*	-27%	1.8µM*	-18%
Cn1cc(-c2[nH]c3cc(NC(=O)[C@H](N)C4CCCCC4)cc4c3c2C=NNC4=O)cn1	1.1µM*	.	.	.	.	.
CCCCC(=O)OCC(=O)[C@]1(O)Cc2c(O)c3c(c(O)c2[C@H](OC2CC(NC(=O)C(F)(F)F)C(O)C(C)O2)C1)C(=O)c1c(OC)cccc1C3=O (some centres undefined)	.	.	-13%	.	-30%[10 µM]	.
CCN(CC(=O)NCc1ccc(F)cc1)Cc1nc2ccccc2c(=O)[nH]1	-2%	i	10µM*	-14%	4µM*	-1%
C/C(=N\N=C1\NC(=O)C(Cc2ccccc2)S1)c1ccccc1 (centres undefined)	.	i	-24%	-13%	10µM*	?
SMILES	ATXN2 expr inh	S2 tox	VP16 counter	HepG2 viability	RORgamma inh	TGFb SMAD3 inh
Cc1cc(C)cc(N2C(=O)CC(Sc3nnnn3-c3ccccc3)C2=O)c1 (centres undefined)	?	?	7.1µM*	-95%	?	-10%
COc1ccc2[nH]c(=O)c(CN(CCN3CCCC3)C(=O)Nc3ccccc3Cl)cc2c1	5%	i	1%	-34%	15%	3%
O=C(NC(=S)Nc1ccccc1[N+](=O)[O-])c1ccccc1Cl	25%	i	?	5%	4µM*	-6%
O=c1[nH]c(CSc2nnc(COc3ccccc3)n2-c2ccccc2)nc2ccccc12	21%	i	?	-16%	13µM*	2%
C/C(=N/NC(=O)OC(C)(C)C)c1ccco1	32%	i	-6%	-3%	-39%	-3%
COc1cccc(-c2sc3ccc(OC)cc3c2-c2ccc(OCCN(C)C)cc2)c1	?	?	.	14µM*	.	?
Cc1ccsc1/C=C/c1ccc2cccc(O)c2n1	-33%	?	?	-30%	4.5µM*	?
COCCNC(=S)N/N=C(\C)c1ccc(Cl)s1	0%	?	3.2µM*	-26%	0.79µM*	?
CN(C)c1ccc(C(=S)NC2CCCCC2)cc1	36%	i	3%	-36%	8.9µM*	-7%
CCOC(=O)c1c(C)c(-c2ccccc2)n(CC(=O)Nc2ccc(OCC)cc2)c1C	6%	i	.	14%	.	-1%
Cc1nn2c(C)c(C(=O)NCc3ccc(OC(C)C)cc3)cnc2c1-c1ccc(F)cc1	.	.	.	-17%	.	0%
O=C(NNC(=O)c1ccc(O)cc1O)c1ccc(Cl)cc1	-1%	i	-6%	4%	-40%	-8%
C[C@@]12C[C@@]3(O)O[C@@H](O1)[C@]1(COC(=O)c4ccccc4)[C@@H]3C[C@@]12O[C@@H]1O[C@H](CO)[C@@H](O)[C@H](O)[C@@H]1O	5%	.	.	.	.	.
O=C(Nc1ccc(S(=O)(=O)Nc2nccs2)cc1)c1cccc(N2C(=O)c3ccccc3C2=O)c1	.	i	-5%	-12%	31%	-21%
